As a reminder, the viability is a read-out of living cells in per cent, often relative to untreated cells.

About 5,100 (6%) of roughly 85,000 compounds were called active. The full list was thinned out, with actives kept by preference. A number with no mark means an inactive call.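 The calls were made as follows: active = viability at or below 40%; inactive = viability above 40%.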

The assay in a line: proliferation blockers of H69AR lung cancer cells, primary screen, cell-based, human, 86K library (AID 598).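 Also: multidrug resistant small cell line overexpressing MRP-1 efflux transporter; 100% = mean luminescence of untreated control wells.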 The settings on record: H69AR lung tumor viability, ATP luminescence, 72 h; at 10 µM; stronger effect = lower value.
Turning to `O=C(Nc1ccccc1-c1nnn(CC(=O)N2CCCc3ccccc32)n1)c1cccc(Cl)c1`, the viability is 102%.
Consider `O=C(c1cn(-c2ccccc2)nc1-c1cccnc1)N1CCCCC1`, for which the viability was 90.8%.
Turning to `CCC1(C)Cc2c(sc3nc(SC)nc(N)c23)CO1` (stereo not drawn), the viability is 62.6%.
In the case of `c1ccc(Nc2n[nH]nc2-c2ccccc2)cc1`, the viability is 94.2%.
On to `CC(Nc1nc(N2CCCC2)nc2ccccc12)c1ccccc1` (stereo not drawn), for which the viability is 12.4% (active).
As for `CC(C)Cn1c(N)c(C(=O)NCc2cccs2)c2nc3ccccc3nc21`, the viability was 1.75% (active).
The result for `C=CCNC(=O)c1cc2nc(C3CC3)cc(C(F)F)n2n1` reads 91.1%.
Consider `O=c1oc2cc(O)ccc2cc1-c1ccc(F)cc1`, for which the viability was 88.7%.
`CCOC(=O)c1c(NC(=O)CCl)sc(C(=O)N(CC)CC)c1C`: the viability is 2.11% (active).
For the compound `Cc1nc(NCCN)c(C#N)c2c1COC(C)(C)C2`, the viability is 85%.
Take `CCn1nc(C)c(NC(=O)/C=C/c2ccc(OC)c(COc3ccc(Br)cc3)c2)c1C`: the viability was 28.8% (active).
`O=C(c1cccc(F)c1)N1CCC(O)(c2cccnc2)CC1`: the viability was 88.1%.
Take `CC1(C)Cc2c(C#N)c(SCc3nc4ccccc4[nH]3)nc(N3CCOCC3)c2CO1`: the viability was 37.1% (active).
`COc1ccc2oc(C)c(NC(C)=O)c2c1`: the viability was 97.4%.
In the case of `COCCNS(=O)(=O)c1cc(Br)ccc1OC` it was 106%; in that of `O=C(CN1CCCCC1)N1c2ccccc2Sc2ccc(C(F)(F)F)cc21`, 86.8%.
`Cc1cc(C(F)F)n2nc(C(=O)Nc3ccc(S(=O)(=O)NC45CC6CC(CC(C6)C4)C5)cc3)nc2n1`: the viability is 115%.
With `Cc1ccc(C)c(N2C(=O)CS/C2=N\NC(=O)c2ccccc2Cl)c1`, the viability is 101%.
With `O=C(OC1CCCCC1=O)c1cccc(S(=O)(=O)NCc2ccccc2)c1` (stereo not drawn), the viability was 68.2%.
For `COc1ccc(C2CC(=O)Nc3cc(C)c(C)cc32)c(OC)c1OC` (stereo not drawn), the viability was 78.6%.
On to `O=C(NCCN1CCN(Cc2ccccc2)CC1)c1cc2c(=O)[nH]c3ccccc3c2s1`, for which the viability was 1.91% (active).
Turning to `COc1ccc(C2SCCN2S(=O)(=O)c2ccccc2)cc1OC` (stereo not drawn), the viability was 81.4%.
For `CCOC(=O)c1sc(NC(=O)c2ccncc2)nc1C`, the viability was 96.2%.
The result for `NC(=O)c1sc2nc3c(c(-c4ccccc4)c2c1N)CCC3` reads 73.2%; that for `COc1ccc(NC(=O)CC2COc3ccccc3O2)c(OC)c1` (stereo not drawn), 105%; that for `CCOC(=O)N1CCN(S(=O)(=O)c2ccc(C(=O)Nc3ccc(F)cc3F)cc2)CC1`, 20.4% (active).
Take `COc1ccc(NC(=O)CCN2CCCC2)c(OC)c1`: the viability is 94.6%.
In the case of `Cc1ccc(S(=O)(=O)NC(=O)N2CCCC(C)(C)C2)cc1` it was 91%; in that of `c1ccc2c(c1)C(=NC1CCCCC1)NC2=NC1CCCCC1`, 15.9% (active).
In the case of `COCCNC(=O)C(c1ccc(C)o1)N(Cc1cccs1)C(=O)c1snc(C(N)=O)c1N` (stereo not drawn), the viability was 91.2%.
The result for `Cc1cc(C(=O)OC(C)C(=O)Nc2cccc(S(=O)(=O)N3CCOCC3)c2)c(C)o1` (stereo not drawn) reads 102%.
As for `CCOc1cc(NC(=O)c2ccco2)c(OCC)cc1NC(=O)COc1ccccc1`, the viability is 91.9%.
For `CN(c1nc2ccccc2n2c(-c3ccco3)nnc12)S(=O)(=O)c1ccccc1`, the viability is 96.1%.
Consider `N#Cc1ccc(CSc2nnc(-c3ccccn3)n2-c2ccc(Cl)cc2)cc1`, for which the viability was 62%.
In the case of `Cc1cccc(N2C(=O)c3cccnc3C2=O)c1` it was 92.3%.
Consider `CCOc1ccc2c(c1)C(c1ccc(C)cc1)=NNC(c1ccc(C)cc1)=N2`, for which the viability is 21% (active).
In the case of `CC(C)Cn1c(CN(Cc2ccccc2)Cc2ccccc2)nc2c1c(=O)n(C)c(=O)n2C`, the viability is 61.6%.
In the case of `CC(C)(C)C1CCc2c(sc3nc(SCC(N)=O)nc(N)c23)C1` (stereo not drawn) it was 2.44% (active).
With `CC(C)c1ccc(-c2noc(C3CCCN(S(C)(=O)=O)C3)n2)cc1` (stereo not drawn), the viability is 106%.
Turning to `Cn1c(=O)c(=O)n(C)c2cc(S(=O)(=O)NCCc3ccccc3)ccc21`, the viability was 94.1%.
Take `Fc1ccc(N2CCN(Cc3cnc(Oc4ccc(Br)cc4)s3)CC2)cc1`: the viability was 90.4%.
For the compound `CCN(CC)C(=O)CC1(c2ccccc2OC)CCOC(C(C)C)C1` (stereo not drawn), the viability is 86.8%.
Regarding `CC(C)C(=O)NC(NC(=S)NC1CCS(=O)(=O)C1)C(Cl)(Cl)Cl` (stereo not drawn), the viability was 102%.
With `Cc1nc(SCC(=O)Nc2cc(C)on2)c2c3c(sc2n1)CCCC3`, the viability is 94%.
Consider `CC(C)Oc1ccc(C(=O)NC(C)(C)CO)cc1`, for which the viability was 106%.
In the case of `COCCn1c(C)cc(C2=NNC(=Nc3ccc(F)cc3)SC2)c1C`, the viability is 88.2%.
In the case of `CNC(=S)N1N=C(c2ccccc2)CC1c1ccc(Br)cc1` (stereo not drawn) it was 76.7%; in that of `COn1c(=O)c(=O)n(OC)c2ccccc21`, 97.1%.
`CCCC(=O)Nc1ccc(Cl)c(NC(=O)c2ccc(Br)o2)c1`: the viability is 28.2% (active).
Regarding `COC(=O)c1ccccc1Sc1c(/C=N/OCc2ccc(Cl)cc2)c(C(F)(F)F)nn1C`, the viability is 79.2%.
Turning to `O=C(NCCCN1CCCCC1)c1ccc2c(c1)NC(=O)C(N1CCOCC1)S2` (stereo not drawn), the viability is 98.8%.
Take `Cc1cc(C)nc(N2CCN(c3ncnc4c3oc3ccccc34)CC2)n1`: the viability is 103%.
With `COCCn1c(=S)[nH]c2cc(C(=O)NCCc3ccc(OC)c(OC)c3)ccc2c1=O`, the viability is 78.1%.
With `Cn1c(-c2ccco2)nc2cc3ccccc3cc21`, the viability is 37.4% (active).
The result for `CC(=O)c1cccc(NC(=O)N2CCCC2C(=O)NCCc2ccccc2)c1` (stereo not drawn) reads 91.7%; that for `COC(=O)COc1ccc2oc(=O)cc(C)c2c1`, 91.9%.
With `COc1ccccc1N1CCN(C(=O)CN(Cc2ccc(Cl)cc2)S(C)(=O)=O)CC1`, the viability is 86.8%.
Regarding `Cc1nnc(NCCO)c2ccccc12`, the viability was 89.8%.
